The sample as a whole holds a higher share of hits than the screen did.
RE007 growth inh: less growth of the S. pombe RE007 Vpr strain; S. pombe RE007 Vpr strain, BacTiter-Glo ATP luminescence, 24 h; Potency, µM (top dose mostly 92.2 µM), for the others: top-dose activity change, negative = less growth, most hits filed as inhibitors; actives 0.21% (n = 360,000); AID 651644; active = well fitted falling curve with a large enough effect; inconclusive = small, poorly fitted or top-dose-only effect; inactive = no such curve, though single readings can be large or run the other way; also: potency is read from the fitted curve at half-maximal effect; % is scaled to controls: 0 for no effect and ±100 for the full control effect; nearly all actives have a fitted effect of over 50% in size
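Fission yeast strain RE007, carrying one chromosomally integrated HIV-1 vpr copy, was seeded at OD 0.01 in PMG+AL medium with 23 nL pinned compound. After 24 h at 30 °C and 99% humidity, viability was read by BacTiter-Glo luminescence.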
TbPYK inhibitor: blocks Trypanosoma brucei pyruvate kinase; Q57TT1; TbPYK enzyme, Kinase-Glo Plus ATP luminescence, 45 min; actives 0.12% (n = 410,000); Potency, µM (top dose mostly 76.8 µM), inactives show at the highest dose activity, negative = inhibition, most hits filed as inhibitors; AID 624173; also: potency is read from the fitted curve at half-maximal effect; % is scaled to controls: 0 for no effect and ±100 for the full control effect; nearly all actives have a fitted effect of over 50% in size
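T. brucei PYK with substrate was exposed to pin-transferred compounds across a concentration series, then started with 130 uM ADP (final). After 45 min at room temperature, Kinase-Glo Plus luminescence was read, normalized and curve-fitted.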
Cycloheximide cs: affects cycloheximide protein synthesis inhibition readout, counter-screen; cell reporter, cycloheximide protein synthesis inhibition counterscreen; max response, %; AID 2314; actives 12% (n = 300,000); in the data active = max response mostly above about 13%, no sharp cut-off; inactive = mostly below about 14%; also: read at 38.3 µM for the half of the compounds with a filed dose; 0% is about no effect
Shiga toxin inh: Shiga toxin inhibition. actives 9.2% (n = 290,000). Vero cells, Shiga toxin protein synthesis inhibition reporter. inhibition, % at 38.7 µM. AID 2315; in the data active = inhibition mostly above about 28%, no sharp cut-off; inactive = mostly below about 43%; also: 0% is about no effect
FBPA Giardia inh: Giardia lamblia aldolase inhibition; A8B2U2; purified Giardia FBPA; Potency, µM (doses to about 59.6 µM), inactives show at the top dose activity, negative = inhibition, usual class: inhibitors; actives 0.71% (n = 290,000); AID 2451; also: potency is read from the fitted curve at half-maximal effect; % is scaled to controls: 0 for no effect and ±100 for the full control effect; nearly all actives have a fitted effect of over 55% in size
Target sequence (A8B2U2 whole entry, looked up): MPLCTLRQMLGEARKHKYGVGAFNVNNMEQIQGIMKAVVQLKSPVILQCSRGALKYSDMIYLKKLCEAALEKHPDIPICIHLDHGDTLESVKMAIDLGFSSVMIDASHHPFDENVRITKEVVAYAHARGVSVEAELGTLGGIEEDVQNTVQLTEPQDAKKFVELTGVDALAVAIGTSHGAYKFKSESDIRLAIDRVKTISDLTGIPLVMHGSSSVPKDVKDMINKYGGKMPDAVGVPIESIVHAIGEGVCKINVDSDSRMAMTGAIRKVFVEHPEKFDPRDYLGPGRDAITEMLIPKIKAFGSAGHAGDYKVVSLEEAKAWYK
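40 nM FBPA preincubated 10 min at RT with compound (up to 57.5 uM final), then substrate plus GAPDH/TPI/NAD/arsenate coupling and diaphorase/resazurin added. Fluorescence read after 20 min at RT, 525/598 nm.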
LmPK inhibitor: LmPK (Leishmania mexicana) enzyme inhibition. actives 0.37% (n = 290,000). Potency, µM (series often up to 57.5 µM), inactives show top-dose activity change, negative = inhibition, most hits filed as inhibitors. purified LmPK, Kinase-Glo ATP luminescence, 1 h; also: potency is read from the fitted curve at half-maximal effect; % is scaled to controls: 0 for no effect and ±100 for the full control effect
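In 50 mM imidazole pH 7.2 with 7 mM MgCl2, LmPK (0.1 nM) turned over PEP (0.5 mM) and ADP (0.1 mM) for 1 h at room temperature. Luciferase read-out of ATP.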
The depositor's hits bear a star; ? = inconclusive; · = no result given; [ ] = another dose, or the depositor's remark. Unless noted, calls follow the shape of the dose curve; as a rule, active = well fitted curve in the direction sought with a large enough effect; inconclusive = small, poorly fitted or top-dose-only effect, or another doubt; inactive = no such curve, though single readings can be large; an effect the other way counts as inactive or inconclusive.

SMILES | RE007 growth inh | TbPYK inhibitor | Cycloheximide cs | Shiga toxin inh | FBPA Giardia inh | LmPK inhibitor
C=CCn1cc(/C=N/Nc2nc3ccccc3[nH]2)c2ccccc21 | -23% | -22% | 40* | 74* | 4% | 0%
O=C(NCc1ccccc1)c1ccc(CSc2nc3cccnc3n2Cc2cccc(F)c2)cc1 | · | -12% | · | · | · | ·
Cn1cccc1/C=N/NC(=O)Cc1cccs1 | -9% | 2% | 11 | 49* | 2% | -3%
COc1ccc(C2CC(c3ccccc3)=NN2C(=O)CCC(=O)O)cc1 (centres undefined) | 6% | 3% | -2 | -2 | 25% | 2%
Cc1cc(C(=O)COC(=O)c2ccc(Br)o2)c(C)n1Cc1ccco1 | · | · | 52* | 97* | -5% | 2%
O=C(Nc1nccs1)C(=O)c1c[nH]c2ccccc12 | -12% | 3% | 71* | 146* | 13% | 0%
N[C@H](CSSC[C@@H](N)C(=O)O)C(=O)O | · | · | -3 | -3 | 3% | ·
COC(=O)c1sc2cccc(F)c2c1S(=O)(=O)N1CCN(c2ccc(F)cc2)CC1 | · | -5% | · | · | · | ·
O=C(NCC1COc2ccccc2O1)c1cc2ccccc2o1 (centres undefined) | 14% | -4% | 31* | 65* | -3% | 2%
CC(C)OC(=O)c1ccc(NC(=O)CSc2nc3ncccc3[nH]2)cc1 | 16% | -5% | 23* | 46* | -7% | 1%
O=C(Cc1ccccc1)N1CCC(c2ccccc2)C1 (centres undefined) | 3% | 2% | 28* | 80* | 4% | 8%
CCOC(=O)c1ccc(C(=O)NNC(=O)C2CC=CCC2)cc1 (centres undefined) | 8% | -5% | · | · | · | ·
CCN(Cc1ccccc1)S(=O)(=O)c1ccccc1Br | 6% | 4% | · | · | · | ·
COc1cccc(C(=O)NN2C(=S)N(c3ccccc3)C(=O)C2CC(N)=O)c1 (centres undefined) | -13% | -2% | 43* | 50* | -12% | -7%
CCC(=O)n1nc(-c2ccccc2)nc1NCc1ccccc1 | 6% | -3% | 23* | 71* | 3% | -3%
O=C(N/N=C/c1ccncc1)c1cccc(N/N=C/c2ccncc2)c1 | -11% | -1% | 3 | 15 | 2% | 1%
CCOCCCNC(=O)C(c1ccc(Cl)cc1)N(Cc1ccc2c(c1)OCO2)C(=O)c1ccccc1O (centres undefined) | · | 2% | · | · | · | ·
Oc1c(Br)cc(/C=N/n2c(-c3ccccc3)n[nH]c2=S)cc1Br | -4% | ? | -2 | -5 | 8% | 18µM*
Cc1ccccc1Nc1oc(-c2ccccc2)nc1-c1cccc2ccccc12 | · | · | · | · | -1% | ·
CCn1c(SCC(N)=O)nnc1C(C)C | 47% | 6% | -2 | -13 | 8% | 1%
COc1ccc(NC(=O)COC(C)=O)cc1OC | 1% | -18% | -2 | -7 | 1% | 15%
COc1ccc(S(=O)(=O)Nc2ccc3c(c2)OCCO3)cc1OC | 15% | 4% | 23* | 65* | 11% | 3%
CCn1ncc(-c2cc(C(=O)O)no2)c1C | -3% | -2% | -4 | -25 | 3% | 1%
CCC(C)NC(=O)Cn1c(COc2ccc(Cl)cc2Cl)nc2ccccc21 (centres undefined) | 3% | -7% | 33* | 39* | 3% | 0%
COc1cccc(NC(=O)c2cn(C3CCCCC3)c(=O)c3c2c2ccccc2n3C)c1 | · | -7% | · | · | · | ·
SMILES | RE007 growth inh | TbPYK inhibitor | Cycloheximide cs | Shiga toxin inh | FBPA Giardia inh | LmPK inhibitor
CC(=O)c1ccc(NS(=O)(=O)c2cc3[nH]c(=O)c(=O)[nH]c3cc2C)cc1 | · | -9% | · | · | · | ·
C(=N\Nc1nc(Nc2ccccc2)nc(N2CCOCC2)n1)/c1c[nH]c2ccccc12 | -7% | -5% | 21* | 20 | -6% | -2%
O=C(COc1cccc(Cl)c1Cl)NC1CC1 | -15% | -6% | · | · | · | ·
CCCc1nc2oc3ccccc3c(=O)c2c(=O)n1-c1ccccc1 | -17% | -10% | 33* | 55* | 1% | 5%
O=C(NCCOc1ccccc1)c1cc2ccccc2o1 | -14% | 1% | 45* | 117* | 11% | -1%
CC(/C=C/c1ccccc1)=N/NC(=O)c1nc2nc(C)cc(C)n2n1 | 2% | -11% | 1 | 29 | 1% | -11%
COc1ccc(OCCOc2ccc(C)nc2[N+](=O)[O-])cc1 | -4% | 1% | 49* | 93* | 0% | 0%

Screening data deposited in PubChem by National Center for Advancing Translational Sciences (NCATS).
